# About 79,000 compounds went through this panel and 15% of them were active in at least one assay; those are over-represented in the sample as a whole. Unmarked numbers belong to inactive results. Activity calls are given as the source filed them. No stated cut-off is given here; in the data, active means growth inhibition above about 70%; inactive means the rest.
# Experiment: NCI Yeast Anticancer Drug Screen. Data for the rad50 strain (AID 155);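 further: 0% = growth of vehicle-only cultures of the same strain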
# Conditions: S. cerevisiae rad50 strain growth inhibition; at 50.0 µM; stronger effect = higher value
# Experimental: Growth inhibition of yeast strains with defined genetic alterations is measured as a screen for potential anti-cancer activity. Selected strains with alterations in DNA damage repair or cell cycle control were exposed to compounds and growth inhibition was measured relative to vehicle treated controls. The strain used in this assay is rad50
row,Compound,growth inhibition
1,CNc1ccc(Cl)cc1S(=O)(=O)c1ccccc1[N+](=O)[O-],3.2%
2,COc1cc2c3c(c1)nc(C)n3C(=O)C(c1ccccc1)S2 (stereo not given),-17.6%
3,CCOC(=O)COc1c(C)cccc1C,17.6%
4,Nc1nnc2nc(CC(=O)Cc3ccccc3)c(CC(=O)Cc3ccccc3)nn12,0.3%
5,C=C[Si](Cl)(Cl)c1ccccc1,15.9%
6,COc1ccc(S(=O)(=O)Oc2ccc(Cl)cc2)cc1,-2.35%
7,Cc1c(Cl)cc(Cl)c(N)c1Cl,-4.4%
8,CN(C)CCN1CCCN(C)CC1,-14.9%
9,C(=C1\CCC/C(=C/c2ccccc2)C1=NNc1ccccc1)/c1ccccc1,19.7%
10,CCC(c1ccc(OC)cc1)c1cc2c(cc1OCCO)OCO2 (stereo not given),70.9% (active)
11,COc1ccc2[nH]c3c4c(ccc3c2c1)C(=O)C=CC4=O,19.8%
12,COc1ccccc1OCC(O)CO (stereo not given),-8.3%
13,O=C(NCc1ccccc1)C1CCN(Cc2c[nH]c3ccccc23)CC1,-0.3%
14,O=c1ccn2c(n1)OC1CC2OC1COC(c1ccccc1)(c1ccccc1)c1ccccc1 (stereo not given),-8.8%
15,C[N+](C)(C)CCC(=O)N1C/C(=C\c2ccccc2)C(=O)/C(=C/c2ccccc2)C1,-35.6%
16,COC(=O)c1cc(C(=O)OC)c(C/C(=N/NC(N)=S)C(=O)Nc2ccc(Cl)c(Cl)c2)nc1C/C(=N/NC(N)=S)C(=O)Nc1ccc(Cl)c(Cl)c1,28.4%
17,COC1CC2CC1C1COCC21 (stereo not given),7.15%
18,CN(C)CCNC(=O)c1ccc(C(=O)NCCN(C)C)c2c(C(=O)NCCN(C)C)ccc(C(=O)NCCN(C)C)c12,19.1%
19,CCC(CC)COC(=O)CC(C)=O,18.2%
20,O=C(O)c1cc(=O)[nH]c(=O)[nH]1,-17.6%

row,Compound,growth inhibition
1,O=C1NNC2(C(=O)N1)c1ccccc1-c1ccccc12,8.5%
2,CCCOC(=O)c1ccc(Cl)c(Cl)c1,10.6%
3,N=C(N)C(N=Nc1ccccc1)C(=N)N (stereo not given),-25.4%
4,CC(=O)OCC1OC(n2c(-c3ccc(Cl)cc3)cc(-c3ccccc3)c(C#N)c2=S)C(OC(C)=O)C(OC(C)=O)C1OC(C)=O (stereo not given),20.6%
5,CNCCNc1ncc([N+](=O)[O-])s1,-3.25%
6,CC[P+](C)(C)c1ccccc1,30.9%
7,O=C(NC(=O)c1c(F)cccc1F)Nc1ccc(C(O)(C(F)(F)F)C(F)(F)F)cc1,-33.2%
8,CCOC(=O)C1=C(C)NC(C)=C(C(=O)OCC)C1,14.9%
9,O=C(O)c1cc(C2CCCC2)nc2ccccc12,4.6%
10,Nc1cccc2ccc(Cl)nc12,37.9%
11,CC(C)(C)OC(=O)c1ccc(NCc2cc(O)ccc2O)cc1,87.4% (active)
12,COCCNC(C)=O,13.8%
13,CSc1nc(N(C)C)c2[nH]c(C)nc2n1,7.2%
14,CCCCCCCCCCN(CCCCCCCCCC)C(C)C(O)c1ccc2cc(Br)c3ccccc3c2c1 (stereo not given),-12.4%
15,Cc1cc(Cl)ccc1NC(=O)C1C(=O)C(=O)N(c2ccc(Cl)cc2C)C1=O (stereo not given),7.4%
16,Cc1cc2c(=O)cc(-c3ccncc3)oc2c(C(=O)O)c1C,20.7%
17,C[S+](C)N(c1ccccc1)C(C)(C)C,-10.1%
18,NC(=O)Nc1ccc2[nH]c(=O)c3ccccc3c2c1,7.4%
19,COC(=O)c1ccc(/C2=c3\cc/c([n-]3)=C(\c3ccc(C(=O)OC)cc3)c3ccc([n-]3)/C(c3ccc(C(=O)OC)cc3)=c3/cc/c([n-]3)=C(\c3ccc(C(=O)OC)cc3)c3ccc2[n-]3)cc1.[Mn],14.8%
20,CO/C(N)=C(\C#N)N=Cc1ccco1,-21.4%
